Measurements published in the supplement of paper PMC10037445.
In all, about 2,900 compounds were measured (“NF-kB SEAP reporter activity, fold change vs agonist alone”: median about 0.99, highest 2% from about 2.6 on). The sample holds the highest values, similar compounds and a random draw of the others, so the mix is not that of the screen.

Experiments:
[1] = system: RAW-Dual; experiment: NF-kB SEAP reporter activity, fold change vs agonist alone; higher = enhanced NF-kB activity
In short: (§1)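 Reporter activity is given as fold change relative to agonist-alone wells. To measure it, 50 nL of library stock was pin-tooled onto RAW-Dual macrophages (50,000 cells/well, DMEM, 384-well plates), a PRR agonist followed 1 h later, and cells stayed at 37 °C, 5% CO2. Twenty hours on, supernatant was assayed for IRF (QuantiLuc luminescence) and NF-κB (QuantiBlue, 620 nm absorbance), and wells under 70% of agonist-control IncuCyte confluency in both mask sets were marked cytotoxic.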

[2] = system: RAW-Dual; experiment: NF-kB SEAP reporter activity, fold change vs agonist alone; cytotoxicity flag (confluency mask): not cytotoxic; higher = enhanced NF-kB activity
In short: as §1

[3] = system: RAW-Dual; experiment: NF-kB SEAP reporter activity, fold change vs agonist alone; cytotoxicity flag (confluency mask): cytotoxic (confluency <70% of control); higher = enhanced NF-kB activity
In short: as §1

[4] = library stock concentration (final ~1000-fold dilution): 10 mM, cytotoxicity flag (confluency mask): not cytotoxic, agonist: Imiquimod (TLR7) […]
[5] = library stock concentration (final ~1000-fold dilution): 10 mM, cytotoxicity flag (confluency mask): not cytotoxic, agonist: MPLA (TLR4) […]
[6] = agonist: ODN 1826 (TLR9) 0.5 ug/mL
[7] = agonist: Pam2CSK4 (TLR2/6) 0.1 ug/mL
[8] = agonist: Pam3CSK4 (TLR2/1) 0.1 ug/mL
[9] = library stock concentration (final ~1000-fold dilution): 10 mM, cytotoxicity flag (confluency mask): cytotoxic (confluency <70% of control), agonist: Imiquimod (TLR7) […]
[10] = library stock concentration (final ~1000-fold dilution): 10 mM, cytotoxicity flag (confluency mask): cytotoxic (confluency <70% of control), agonist: MPLA (TLR4) […]

CC(C)(C)NC(=O)C1CCC2C3CCC4NC(=O)C=CC4(C)C3CCC12C (centres undefined)
NF-kB SEAP reporter activity [1, 4]: 0.218
NF-kB SEAP reporter activity [1, 5]: 1.07

CC(C)(C)NC(=O)C1CCC2C3CCC4NC(=O)C=CC4(C)C3CCC12C (centres undefined) (library stock concentration (final ~1000-fold dilution): 10 mM)
NF-kB SEAP reporter activity ([2]; agonist: LPS (TLR4) 0.1 ug/mL): 0.988
NF-kB SEAP reporter activity [2, 6]: 0.946
NF-kB SEAP reporter activity [2, 7]: 0.943
NF-kB SEAP reporter activity [2, 8]: 0.998

COc1ccc(-c2oc3c(CC=C(C)C)c(O)cc(O)c3c(=O)c2OC2OC(C)C(O)C(O)C2O)cc1 (centres undefined) (library stock concentration (final ~1000-fold dilution): 10 mM)
NF-kB SEAP reporter activity ([3]; agonist: LPS (TLR4) 0.1 ug/mL): 2.22
NF-kB SEAP reporter activity [3, 6]: 0.553
NF-kB SEAP reporter activity [3, 7]: 0.251
NF-kB SEAP reporter activity [3, 8]: 0.457

COc1ccc(-c2oc3c(CC=C(C)C)c(O)cc(O)c3c(=O)c2OC2OC(C)C(O)C(O)C2O)cc1 (centres undefined)
NF-kB SEAP reporter activity [1, 9]: 1.82
NF-kB SEAP reporter activity [1, 10]: 1.45

CSC1(C(=O)Nc2ccc3[nH]nc(-c4ccc(OC(C)C)nc4)c3c2)CCN(CC(=O)N2CC=C(c3ccc(-c4ncn(C)n4)cc3)CC2)C1 (centres undefined)
NF-kB SEAP reporter activity [1, 4]: 0.202
NF-kB SEAP reporter activity [1, 5]: 0.321

CSC1(C(=O)Nc2ccc3[nH]nc(-c4ccc(OC(C)C)nc4)c3c2)CCN(CC(=O)N2CC=C(c3ccc(-c4ncn(C)n4)cc3)CC2)C1 (centres undefined) (library stock concentration (final ~1000-fold dilution): 10 mM)
NF-kB SEAP reporter activity ([2]; agonist: LPS (TLR4) 0.1 ug/mL): 0.407
NF-kB SEAP reporter activity [2, 6]: 0.343
NF-kB SEAP reporter activity [2, 7]: 0.0837
NF-kB SEAP reporter activity [2, 8]: 0.136

CC(C)(C)c1nc(-c2ccc(NC(=O)Nc3cccc(C(F)(F)F)c3)c3ccccc23)c2c(N)nccn12 (library stock concentration (final ~1000-fold dilution): 10 mM)
NF-kB SEAP reporter activity ([3]; agonist: LPS (TLR4) 0.1 ug/mL): 0.488
NF-kB SEAP reporter activity [3, 6]: 0.163
NF-kB SEAP reporter activity [3, 7]: 0.0888
NF-kB SEAP reporter activity [3, 8]: 0.136

CC(C)(C)c1nc(-c2ccc(NC(=O)Nc3cccc(C(F)(F)F)c3)c3ccccc23)c2c(N)nccn12
NF-kB SEAP reporter activity [1, 9]: 0.139
NF-kB SEAP reporter activity [1, 10]: 0.252

CNC(=O)c1cc(Oc2ccc(NC(=O)Nc3ccc(Cl)c(C(F)(F)F)c3)c(F)c2)ccn1.O
NF-kB SEAP reporter activity [1, 5]: 1.58

CNC(=O)c1cc(Oc2ccc(NC(=O)Nc3ccc(Cl)c(C(F)(F)F)c3)c(F)c2)ccn1.O (library stock concentration (final ~1000-fold dilution): 10 mM)
NF-kB SEAP reporter activity ([2]; agonist: LPS (TLR4) 0.1 ug/mL): 0.727
NF-kB SEAP reporter activity [2, 6]: 0.502
NF-kB SEAP reporter activity [2, 7]: 0.166
NF-kB SEAP reporter activity [2, 8]: 0.205

COc1ccc2[nH]cc(C=C3C(=O)Nc4ccc(NC(=O)CCN5CCCCC5)cc43)c2c1 (library stock concentration (final ~1000-fold dilution): 10 mM)
NF-kB SEAP reporter activity ([3]; agonist: LPS (TLR4) 0.1 ug/mL): 4.16
NF-kB SEAP reporter activity [3, 6]: 0.42
NF-kB SEAP reporter activity [3, 7]: 1.36
NF-kB SEAP reporter activity [3, 8]: 2.01

Cc1[nH]c(C=C2C(=O)Nc3ccc(F)cc32)c(C)c1C(=O)NCCN1CCCC1
NF-kB SEAP reporter activity ([1]; library stock concentration (final ~1000-fold dilution): 2 mM, cytotoxicity flag (confluency mask): not cytotoxic, agonist: MPLA (TLR4) […]): 0.63

Cc1[nH]c(C=C2C(=O)Nc3ccc(F)cc32)c(C)c1C(=O)NCCN1CCCC1 (library stock concentration (final ~1000-fold dilution): 2 mM)
NF-kB SEAP reporter activity ([2]; agonist: LPS (TLR4) 0.1 ug/mL): 1.04
NF-kB SEAP reporter activity [2, 6]: 0.183
NF-kB SEAP reporter activity [2, 7]: 0.266
NF-kB SEAP reporter activity [2, 8]: 0.414

COc1ccc2[nH]cc(C=C3C(=O)Nc4ccc(NC(=O)CCN5CCCCC5)cc43)c2c1
NF-kB SEAP reporter activity [1, 9]: 1.4
NF-kB SEAP reporter activity [1, 10]: 2

CCS(=O)(=O)Nc1ccc2c(c1)/C(=C(/Nc1ccc(CN3CCCCC3)cc1)c1ccccc1)C(=O)N2 (library stock concentration (final ~1000-fold dilution): 10 mM)
NF-kB SEAP reporter activity ([3]; agonist: LPS (TLR4) 0.1 ug/mL): 0.196
NF-kB SEAP reporter activity [3, 6]: 0.197
NF-kB SEAP reporter activity [3, 7]: 0.0873
NF-kB SEAP reporter activity [3, 8]: 0.163

CCS(=O)(=O)Nc1ccc2c(c1)/C(=C(/Nc1ccc(CN3CCCCC3)cc1)c1ccccc1)C(=O)N2
NF-kB SEAP reporter activity [1, 9]: 0.214
NF-kB SEAP reporter activity [1, 10]: 0.227

CO[C@H](c1c(NC(=O)Nc2cnc(-n3nccn3)c(Cl)c2)cnc2cc(Cl)nn12)[C@@H](C)OC (library stock concentration (final ~1000-fold dilution): 10 mM)
NF-kB SEAP reporter activity ([2]; agonist: LPS (TLR4) 0.1 ug/mL): 1.37
NF-kB SEAP reporter activity [2, 6]: 0.862
NF-kB SEAP reporter activity [2, 7]: 0.76
NF-kB SEAP reporter activity [2, 8]: 0.777

CO[C@H](c1c(NC(=O)Nc2cnc(-n3nccn3)c(Cl)c2)cnc2cc(Cl)nn12)[C@@H](C)OC
NF-kB SEAP reporter activity [1, 4]: 0.986
NF-kB SEAP reporter activity [1, 5]: 0.994

C=Cc1c(C)c2cc3nc(cc4[nH]c(cc5nc(cc1[nH]2)C(C)=C5CCC(=O)O)c(CCC(=O)OC)c4C)C1(C)C3=CC=C(C(=O)OC)C1C(=O)OC (centres undefined) (library stock concentration (final ~1000-fold dilution): 10 mM)
NF-kB SEAP reporter activity ([3]; agonist: LPS (TLR4) 0.1 ug/mL): 0.243
NF-kB SEAP reporter activity [3, 6]: 0.233
NF-kB SEAP reporter activity [3, 7]: 0.193
NF-kB SEAP reporter activity [3, 8]: 0.191

C=Cc1c(C)c2cc3nc(cc4[nH]c(cc5nc(cc1[nH]2)C(C)=C5CCC(=O)O)c(CCC(=O)OC)c4C)C1(C)C3=CC=C(C(=O)OC)C1C(=O)OC (centres undefined)
NF-kB SEAP reporter activity [1, 9]: 0.297
NF-kB SEAP reporter activity [1, 10]: 0.349

CNC(=O)c1cccc(-c2ccc3c(N4CCOCC4C)nc(N4CCOCC4C)nc3n2)c1 (centres undefined) (library stock concentration (final ~1000-fold dilution): 10 mM)
NF-kB SEAP reporter activity ([2]; agonist: LPS (TLR4) 0.1 ug/mL): 1.11
NF-kB SEAP reporter activity [2, 6]: 0.489
NF-kB SEAP reporter activity [2, 7]: 0.376
NF-kB SEAP reporter activity [2, 8]: 0.57

CNC(=O)c1cccc(-c2ccc3c(N4CCOCC4C)nc(N4CCOCC4C)nc3n2)c1 (centres undefined)
NF-kB SEAP reporter activity [1, 4]: 1.13
NF-kB SEAP reporter activity [1, 5]: 1.22

Oc1c(Cl)cc(Cl)cc1Sc1cc(Cl)cc(Cl)c1O
NF-kB SEAP reporter activity [1, 9]: 1.81
NF-kB SEAP reporter activity [1, 10]: 1.6

Oc1c(Cl)cc(Cl)cc1Sc1cc(Cl)cc(Cl)c1O (library stock concentration (final ~1000-fold dilution): 10 mM)
NF-kB SEAP reporter activity ([3]; agonist: LPS (TLR4) 0.1 ug/mL): 3.19
NF-kB SEAP reporter activity [3, 6]: 1.08
NF-kB SEAP reporter activity [3, 7]: 0.362
NF-kB SEAP reporter activity [3, 8]: 0.801

CCC1(O)C(=O)OCc2c1cc1n(c2=O)Cc2cc3cc(O)ccc3nc2-1 (centres undefined)
NF-kB SEAP reporter activity [1, 9]: 2.34
NF-kB SEAP reporter activity [1, 10]: 2
NF-kB SEAP reporter activity [1, 4]: 0.896
NF-kB SEAP reporter activity [1, 5]: 0.856

CCC1(O)C(=O)OCc2c1cc1n(c2=O)Cc2cc3c(CN(C)C)c(O)ccc3nc2-1.Cl (centres undefined)
NF-kB SEAP reporter activity [1, 9]: 2.3
NF-kB SEAP reporter activity [1, 10]: 2.16

CCC1(O)C(=O)OCc2c1cc1n(c2=O)Cc2cc3c(CN(C)C)c(O)ccc3nc2-1 (centres undefined)
NF-kB SEAP reporter activity [1, 4]: 1.46
NF-kB SEAP reporter activity [1, 5]: 1.93

CCC1(O)C(=O)OCc2c1cc1n(c2=O)Cc2cc3c(CN(C)C)c(O)ccc3nc2-1 (centres undefined) (library stock concentration (final ~1000-fold dilution): 10 mM)
NF-kB SEAP reporter activity ([2]; agonist: LPS (TLR4) 0.1 ug/mL): 2.01
NF-kB SEAP reporter activity [2, 6]: 1.59
NF-kB SEAP reporter activity [2, 7]: 0.849
NF-kB SEAP reporter activity [2, 8]: 1.27

CCC1(O)C(=O)OCc2c1cc1n(c2=O)Cc2cc3cc(O)ccc3nc2-1 (centres undefined) (library stock concentration (final ~1000-fold dilution): 10 mM)
NF-kB SEAP reporter activity ([2]; agonist: LPS (TLR4) 0.1 ug/mL): 1.08
NF-kB SEAP reporter activity [2, 6]: 0.937
NF-kB SEAP reporter activity [2, 7]: 1.07
NF-kB SEAP reporter activity [2, 8]: 1.14
NF-kB SEAP reporter activity ([3]; agonist: LPS (TLR4) 0.1 ug/mL): 1.9
NF-kB SEAP reporter activity [3, 6]: 2.17
NF-kB SEAP reporter activity [3, 7]: 1.03
NF-kB SEAP reporter activity [3, 8]: 1.5

CCC1(O)C(=O)OCc2c1cc1n(c2=O)Cc2cc3c(CN(C)C)c(O)ccc3nc2-1.Cl (centres undefined) (library stock concentration (final ~1000-fold dilution): 10 mM)
NF-kB SEAP reporter activity ([3]; agonist: LPS (TLR4) 0.1 ug/mL): 2.73
NF-kB SEAP reporter activity [3, 6]: 2.71
NF-kB SEAP reporter activity [3, 7]: 0.868
NF-kB SEAP reporter activity [3, 8]: 1.35
